Bioassay records: PubChem BioAssay, National Center for Advancing Translational Sciences (NCATS)
TDP1 cell CPT = growth inhibition of DT40 Tdp1-/-;hTDP1 cells with camptothecin (screen for TDP1 inhibitors); Potency, µM (highest dose often 46.2 µM), without a hit: at the top dose activity change, negative = growth inhibition, actives largely listed as inhibitors; actives 12% (n = 420,000); chicken DT40 Tdp1-/-;hTDP1 cells + 20 nM CPT, ATP luminescence, 48 h; further: on the % scale 0 is the no-effect control and ±100 the full control effect; nearly all actives have a fitted effect of over 55% in size
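Chicken DT40 Tdp1-/- cells stably complemented with human TDP1 were seeded at 400 cells/well in medium containing 20 nM camptothecin, exposed to pin-transferred compounds, and grown at 37 °C for at least 48 hr. Viability was read as ATP luminescence.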
HT1080 IDH1KD tx = HT-1080 IDH1 knockdown cell toxicity (counter line). HT-1080 IDH1 knockdown viability, ATP luminescence, 48 h. Potency, µM (titrated, usually from 46.1 µM), for inactives: top-dose activity, negative = toxicity, hits mostly cytotoxic. actives 2% (n = 360,000). AID 686971;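 further: 0% = DMSO wells and -100% = cell-free medium wells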
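In this qHTS, HT-1080 cells depleted of IDH1 are exposed for 48 h at 37 °C to compound titrations. Toxicity is scored from CellTiter-Glo luminescence, with DMSO as full viability and medium alone as none.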
HepG2 viability = HepG2 cytotoxicity, counter-screen for TGF-b inhibitors; actives 0.76% (n = 410,000); HepG2 CAGA-GFP viability, ATP luminescence, 18 h; Potency, µM (top dose mostly 46.1 µM), without a hit: top-dose activity change, negative = cytotoxicity, hits mostly cytotoxic
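HepG2 CAGA-GFP cells (1000/well, DMEM with 1% FBS) received compound, then TGF-beta at 500 pg/mL final, and were incubated 18 hours at 37 degrees C. Viability was read by CellTiter-Glo luminescence. Media-only wells were set as complete cell-killing and DMSO as no toxicity.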
TGFb SMAD3 inh = blocks TGF-b signaling | HepG2 CAGA-GFP TGF-b/SMAD3 reporter, GFP fluorescence, 18 h; TGF-beta stimulated, 500 pg/mL final | Potency, µM (top dose mostly 46.1 µM), inactives show at the highest dose activity, negative = inhibition, hits mostly inhibitors | actives 1.2% (n = 410,000); further: on the % scale 0 is the no-effect control and ±100 the full control effect; nearly all actives have a fitted effect of over 65% in size
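Smad-responsive CAGA-GFP expression was quantified in HEPG2 cells exposed to compounds and 500 pg/mL final TGF-beta for 18 h at 37 degrees C; unstimulated wells defined full inhibition.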
HT1080-NT tox = kills 2HG-producing HT-1080-NT fibrosarcoma cells. HT-1080-NT fibrosarcoma viability, CellTiter-Glo ATP luminescence, 48 h. Potency, µM (series often up to 46.1 µM), for inactives: top-dose activity, negative = less viability, actives largely listed as cytotoxic. actives 1.6% (n = 360,000);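 further: NT is the 2HG producing partner of a matched IDH1 knockdown line; 0% = DMSO-treated cells and -100% = media-only wells without cells; nearly all actives have a fitted effect of over 55% in size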
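Read-out is CellTiter-Glo luminescence after 10 minutes at room temperature, following 48 hours' compound treatment of HT-1080-NT cells (750 cells/well, RPMI, 5% FBS, 37 degrees C).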
TDP1 cell noCPT = qHTS for Inhibitors of human tyrosyl-DNA phosphodiesterase 1 (TDP1): qHTS in cells in absence of CPT; DT40 Tdp1-/- hTDP1 cells, no CPT, ATP luminescence, 48 h; Potency, µM (doses to about 46.2 µM), for inactives: top-dose activity change, negative = growth inhibition, most hits filed as inhibitors; actives 15% (n = 420,000); further: on the % scale 0 is the no-effect control and ±100 the full control effect; nearly all actives have a fitted effect of over 55% in size
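Growth of hTDP1-complemented DT40 Tdp1-knockout cells is measured by ATP luminescence after at least 48 hr compound exposure at 37 °C, with DMSO substituting for the 20 nM CPT used in the parallel screen.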
An asterisk follows results filed as active; u = inconclusive; x = no result given; [ ] = dose if it differs, or a comment. Compounds with a hit are over-represented: about 17% of the library has one in this group of screens. The call rests on the fitted dose curve; in most records, active means well fitted curve in the direction sought with a large enough effect; inconclusive means small, poorly fitted or top-dose-only effect, or another doubt; inactive means no such curve, though single readings can be large; an effect the other way counts as inactive or inconclusive. Potency means the concentration at half of the fitted maximal effect.

SMILES	TDP1 cell CPT	HT1080 IDH1KD tx	HepG2 viability	TGFb SMAD3 inh	HT1080-NT tox	TDP1 cell noCPT
CCCc1nc(SC)ncc1C(=O)Nc1ccc(Cl)cc1C(=O)c1ccccc1	u	x	-6.9%	-18.6%	x	23.1µM*
COC(=O)C1=C(C)NC(=S)NC1c1ccc(N(CCCl)CCCl)cc1Cl (configuration not stated)	9.2µM*	-0.1%	-8.8%	0.0%	0.3%	20.6µM*
CC1(C)c2[nH]c3ccccc3c2C[C@H]2C(=O)N(Cc3ccccc3F)C(=O)N21	x	x	-34.3%	u	x	x
C[C@H](CO)N1C[C@H](C)[C@@H](CN(C)C(=O)Oc2cccc3ccccc23)OCc2cn(nn2)CCCC1=O	u	-2.1%	-53.2%	-7.8%	-4.4%	-26.4%
Cc1cccc(N2CCN(C(=O)C34CC5CC(CC(C5)C3)C4)CC2)c1C	u	8.1%	4.5%	0.4%	9.5%	u
CCCCC[C@@H](/C=C/C=C\C/C=C\C/C=C\CCCC(=O)O)OO	-23.3%[0.628 µM]	x	x	x	x	-3.2%[0.628 µM]
CCn1c(O)c(C=Nc2ccc(S(N)(=O)=O)cc2)c(=O)n(CC)c1=S	u	-1.1%	-6.8%	-14.7%	-15.6%	u
Cc1c(CCC(=O)N2CCCCC2)c(=O)oc2cc3occ(C(C)(C)C)c3cc12	11.6µM*	x	-22.5%	-28.3%	x	11.6µM*
CC(CN(C)C1CCN(C)CC1)c1ccccc1 (configuration not stated)	-8.8%	-2.0%	-1.5%	0.0%	-6.3%	1.6%
CC(C)(C)OC(=O)N(CCc1ccccc1)Cc1ccc(OCc2cccc(NC(=O)c3ccccc3)c2)cc1	u	5.3%	-22.0%	-19.0%	15.7%	20.6µM*
CCOc1ccc(OC(=O)c2ccc3c(=O)n4c(nc3c2)CCC4)cc1	u	-9.5%	-3.4%	-7.8%	-3.2%	u
CC(=O)c1cc(C#N)c(N2CCN(C)CC2)nc1C	15.2%	13.8%	-68.2%	38.6%	13.2%	-7.1%
O=C1COc2ccc(-c3csc(=Nc4ccc(OC(F)F)cc4)n3CC3CCCO3)cc2N1 (configuration not stated)	u	u	-51.5%	-23.2%	u	16.4µM*
CCN(CC)C(=O)c1ccc(NC(=O)CCn2nc(-c3ccc(Cl)cc3)c3ccccc3c2=O)cc1	u	x	8.3%	u	x	18.4µM*
NS(=O)(=O)c1ccc(N=Cc2c(O)n(C3CCCCC3)c(=O)n(C3CCCCC3)c2=O)cc1	14.6µM*	u	-111.3%	15.8µM*	u	16.4µM*
O=c1[nH]c2ccccc2n1C1CCN(C(CCc2ccccc2)c2nnnn2C2CCCCC2)CC1 (configuration not stated)	20.6µM*	15.9%	-6.9%	u	9.0%	13µM*
C#CCOc1cc(C2C3=C(COC3=O)Nc3cc4c(cc32)OCO4)ccc1OC (configuration not stated)	20.6µM*	-2.4%	-4.3%	u	-3.6%	-61.1%
CC(C)(C)n1nnnc1C(C1CC1)N1CCC(n2c(=O)[nH]c3ccccc32)CC1 (configuration not stated)	u	23.9%	3.7%	-5.1%	u	u
O[C@H]1C2CCC1C(N1CCCCC1)CC2 (some centres not stated)	11.0%	-6.5%	-13.9%	0.3%	-2.4%	4.0%
CC[C@@H]1CN2CCc3cc(OC)c(OC)cc3[C@@H]2C[C@@H]1C[C@H]1NCCc2cc(OC)c(OC)cc21	-74.3%	x	x	x	x	0.0335µM*
O=C(Cn1c(=O)oc2cc(S(=O)(=O)N3CCCCC3)ccc21)NCc1ccc(Cl)cc1	9.2µM*	x	-48.0%	u	x	7.31µM*
CSCCC(c1nnnn1C1CCCCC1)N1CCC2(CC1)C(=O)NCN2c1ccccc1 (configuration not stated)	u	14.4%	-9.4%	u	28.0%	u
Fc1ccccc1CN1Cc2ccccc2-n2nncc2C1	u	-0.6%	-0.9%	-1.2%	4.6%	23.1µM*
C=C1C[C@@H]2[C@H](CC[C@]3(C)C(=O)CC[C@@H]23)[C@@]2(C)C=CC(=O)C=C12	16.4µM*	x	x	x	x	8.41µM*
CCOC(=O)C(C(=O)OCC)C(Nc1ccc(Br)cc1)c1ccccc1 (configuration not stated)	29.1µM*	12.6µM*	11.2µM*	u	u	u
SMILES	TDP1 cell CPT	HT1080 IDH1KD tx	HepG2 viability	TGFb SMAD3 inh	HT1080-NT tox	TDP1 cell noCPT
Cn1c(=O)c2c(ncn2CC(=O)Nc2nc(-c3ccccc3Cl)cs2)n(C)c1=O	u	-29.6%	-12.5%	-0.9%	-28.0%	-18.1%
CCOc1cc2c(cc1OCC)-n1cccc1C(c1ccc(OC(F)F)cc1)NC2 (configuration not stated)	u	u	-30.0%	u	u	18.4µM*
CC(C)C(O)(C(=O)OC[C@@H]1CC[N+]2([O-])CCCC12)C(C)O (some centres not stated)	-5.2%[9.04 µM]	x	x	x	x	5.2%[9.04 µM]
CCCCCCCCn1sccc1=O	0.731µM*	8.2µM*	-96.8%	5.62µM*	6.51µM*	1.16µM*
CCOC(=O)c1ccccc1NC(=O)c1c(O)[nH]c(=O)[nH]c1=O	0.1%	4.7%	-17.8%	-3.0%	10.6%	-13.7%
CC(C)(C)c1nc(NCc2ccc3c(c2)OCO3)c2nnn(Cc3ccccc3Cl)c2n1	-16.3%	16.4%	2.8%	0.0%	14.5%	u
COc1ccc(NC(=O)Nc2cccc3c2O[C@H](CN(C)C(=O)NC2CCCCC2)[C@@H](C)CN([C@H](C)CO)C3=O)cc1	u	0.4%	-21.3%	u	2.8%	u
O=C(Nc1ccc2c(c1)OCCO2)c1cccn(Cc2cccc(F)c2)c1=O	20.6µM*	x	-27.5%	u	x	23.1µM*
CC(=O)N1N=C2C3CCN(CC3)C2C1c1ccc(Br)cc1 (configuration not stated)	2.8%	2.0%	0.0%	1.3%	1.0%	-4.1%
N[C@H](CO)Cc1ccccc1	17.1%	29.1µM*	-4.8%	0.2%	-10.6%	1.0%
CCOC(=O)c1oc2ccc(S(=O)(=O)n3nc(-c4ccc(Cl)cc4)cc3N)cc2c1C	23.1µM*	7.5%	-13.7%	u	4.8%	11.6µM*
O=C1OC(c2ccc(O)c(S(=O)(=O)O)c2)(c2ccc(O)c(S(=O)(=O)O)c2)c2c(Br)c(Br)c(Br)c(Br)c21	8.0%	x	x	x	x	5.8%
